VCAM1 TNFa inh – inhibitors of TNFa-induced VCAM1 expression, primary screen, imaging, HUVEC, TNFa stimulus, immunofluorescence; inhibition, % at 2 µM; AID 802, 2007; HUVEC TNFa-induced VCAM-1 immunofluorescence, high-content imaging; 95,000 compounds, 0.48% hits;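 active means inhibition above the batch mean plus 3 SD, with images confirmed as a hit by eye, cut at about 37% in these data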;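 further: 0% = TNF-stimulated DMSO wells and 100% = unstimulated control wells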
E-sel TNF inh – E-selectin induction blockers in HUVEC – imaging, immunofluorescence, high content, primary screen; HUVEC TNFa-induced E-selectin immunofluorescence; inhibition, % at 2 µM; 120,000 compounds, 0.71% hits;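 active means inhibition above the batch mean plus 3 SD, and confirmed as a hit on visual image review, cut at about 43% in these data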;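 further: 0% = TNF-stimulated DMSO wells and 100% = unstimulated control wells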
cytoskel mod – modifiers of F-actin cytoskeleton organization, primary screen, imaging, HUVEC, phalloidin staining, high-content imaging; HUVEC TNFa F-actin phalloidin imaging; inhibition, % at 2 µM; 91,000 compounds, 0.18% hits; AID 836, 2007;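 active means inhibition above the batch mean plus 3 SD and confirmed as a hit by visual image inspection, cut at about 30% in these data, passing the limit was not always enough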
MRP-1 activ – H69AR viability gain despite doxorubicin, primary screen, MRP-1 activator project, H69AR cells, CellTiter-Glo. viability rescue. 140,000 compounds, 0.61% hits. viability increase, % at 10 µM;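 active means viability gain under doxorubicin at or above a set limit, the compound median plus 3 SD, cut at about 4.7% in these data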;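 further: MRP-1 overexpressing cells given doxorubicin 25 µM after compound pretreatment; 18-22 h compound pretreatment then 72 h with doxorubicin before readout; 0% = doxorubicin-only wells and 100% = vehicle-treated cells without doxorubicin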
MRP reversal – reversal of MRP1-mediated doxorubicin resistance, primary screen, H69AR cells, doxorubicin co-treatment; AID 602, 2007; differential viability (reversal), % at 10 µM; H69AR cells + 2 uM doxorubicin, CellTiter-Glo, 72 h; 85,000 compounds, 0.04% hits;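 active means viability drop by adding the cancer drug above about 55%, with treated viability meeting a 40% cutoff, limit read from the data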;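 further: viability without doxorubicin minus viability with 2 µM doxorubicin for each compound; larger differential means the compound sensitizes cells more to doxorubicin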
* hit, by the source's call; x = no result shown. Shown are actives, neighbours in structure and some others; about 1.5% of the full set was active somewhere.

SMILES	VCAM1 TNFa inh	E-sel TNF inh	cytoskel mod	MRP-1 activ	MRP reversal
COC(=O)c1cc2nc(-c3ccc(OC)cc3)cc(C(F)(F)F)n2n1	16	16	-4	1	11
Cc1nc2cc(N3CCN(C)CC3)c(NC(=O)Cc3ccccc3)cc2c(=O)n1Cc1ccccc1	3	12	-13	-2	x
Cc1cc(NC(=O)CSc2ccc3nnc(-c4ccc(F)cc4)n3n2)no1	8	-7	34	-3	12
COc1ccc(OC)c(-c2csc(N3CCC(c4ccccc4)CC3)n2)c1	x	-61	x	x	x
COCCCNS(=O)(=O)c1ccc(Oc2ncc(C(F)(F)F)cc2Cl)cc1	21	8	-19	-2	x
O=C1NC(=O)C2(COC(c3ccccc3Cl)OC2)S1 (stereo not given)	x	x	x	7.2*	x
COc1ccc(Cn2c(CCC(=O)O)nc3cccnc32)cc1	93*	x	-16	-1	-6
O=C(Nc1cc(Cl)ccc1Cl)c1ccc(-c2ccccc2)cc1	x	-18	x	-3	x
CCOC(=O)Cc1csc(NC(=O)COc2ccc(N(C)S(=O)(=O)c3ccc(C)cc3)cc2)n1	91*	5	-5	-1	15
CN1CCN(c2nc(-c3cccs3)nc3ccccc23)CC1	x	18	x	-1	x
COc1ccc(-n2c(C)cc(C(=O)COc3ccc(C)nc3[N+](=O)[O-])c2C)cc1	x	62*	x	-4	x
Cc1ccc(S(=O)(=O)Nc2cc(C(=O)NCCN(C)C)ccc2N2CCCCC2)cc1	19	x	-10	-5	7
Cc1ccc(C(=O)OCCc2c(C)[nH]n(-c3ccccc3)c2=O)cc1	16	17	21	-2	x
CCc1ccc(OCCOCC(O)CNC(C)(C)C)cc1 (stereo not given)	x	x	x	-3	x
CCCn1nc(C(=O)Oc2ccc3c(C)cc(=O)oc3c2)c2ccccc2c1=O	x	x	x	-2	x
O=C(CCn1c2c(c3ccccc31)CCCC2)NNC(=O)c1ccccc1[N+](=O)[O-]	x	81*	x	1	x
O=C(CN(C(=O)CCC(=O)Nc1ccccn1)c1ccc2c(c1)OCO2)NCc1ccco1	6	70*	25	-3	9
COCCCNCCCCOc1ccc(OCc2ccccc2)cc1	x	66*	x	x	x
Cc1nnc(N2CCN(c3ccccc3)CC2)c2nn(-c3ccccc3F)c(C)c12	18	-20	-1	x	-26
C=CCn1c(N2CCCCCC2)nc2c1c(=O)n(C)c(=O)n2C	-4	-2	9	-1	13
Cc1ccccc1Cn1ccc(NC(=O)c2cnn3c2NC(c2ccccc2)CC3C(F)(F)F)n1 (stereo not given)	4	75*	16	-3	8
CCOc1ccc2nc(C)cc(Nc3ccc4c(c3)OCCO4)c2c1	12	6	68*	-1	x
O=c1cc(-c2ccco2)oc2c1ccc1ccccc12	9	12	x	-3	-3
CCOC(=O)c1[nH]c(C(=O)O)c(CCC(=O)OC)c1C	-1	x	-16	-1	x
N#Cc1c(Nc2ccccc2)sc(C(=O)C2CC2)c1N	x	x	x	1	x
SMILES	VCAM1 TNFa inh	E-sel TNF inh	cytoskel mod	MRP-1 activ	MRP reversal
CCOC(=O)N1CCN(C(=O)c2ccc(Oc3ccc([N+](=O)[O-])cc3)cc2)CC1	x	62*	x	x	x
O=C(CC(Nc1ccc(F)cc1)C(=O)O)c1ccccc1 (stereo not given)	11	-30	9	-1	10
COC(=O)c1ccc(CNC(=O)c2ccc(COc3ccccc3)cc2)cc1	x	x	x	1	x
CC(=O)N1CCN=C1SCc1ccccc1	15	-7	6	3	4
CC(C)(C)CNc1cc(N2CCCC2)ccc1[N+](=O)[O-]	-33	29	7	4.8*	x
CCNS(=O)(=O)c1ccc2c(c1)NCC2	x	x	x	-1	x
CC(C)c1cc(NCCN2CCOCC2)n2c(nc3ccccc32)c1C#N	x	x	x	x	-8
Cc1ccc(OCCCC(=O)Nc2ccc(N3CCOCC3)cc2)c(C)c1	-4	-16	3	-1	7
Cc1sc2ncnc(SCC(=O)c3ccc4c(c3)OCCO4)c2c1-c1ccccc1	x	-17	x	1	x
O=C(CC(Nc1ccc(F)cc1)C(=O)OCC(=O)c1cccs1)c1ccccc1 (stereo not given)	x	x	x	5.2*	x
O=C(CSc1ncn[nH]1)Nc1ccc(Br)cc1F	42	x	-20	7.0*	-10
COc1ccc(-c2csc(CCN3N=C(C)CC3=O)n2)cc1	x	23	x	x	x
O=C(CSc1ncn[nH]1)Nc1ccccc1C(=O)O	13	-17	-6	-2	-10
Cc1noc(/C=C/N(C)C)c1S(=O)(=O)N1CCCC(C(=O)NCc2cccs2)C1 (stereo not given)	14	27	10	10*	3
CCOc1ccccc1C(=O)Nc1ccc(-c2nnc(-c3ccc(C)cc3)o2)cc1	-15	72*	2	x	7
COC(=O)c1ccc(COC(=O)c2ccc(SC)cc2OC)cc1	x	13	x	3	x
Cc1nc(NC(=O)c2oc3ccccc3c2C)sc1C(=O)N(C)C	-4	96*	-12	-1	x
CN1CCCN(S(=O)(=O)c2cccc(Cl)c2Cl)CC1	x	94*	x	x	x
c1cc2c3c(cccc3c1)NC1(CCCCCC1)N2	x	8	x	-2	-20
CCC(=O)N1CCN=C1SCc1ccccc1	-7	-3	-6	5.1*	-2
COc1cc2c3nnc(-c4ccc(F)cc4)c-3cn(Cc3ccccc3)c2cc1OC	5	15	33*	-3	1
CCn1c(SCc2ccc(Cl)cc2)nc2nc3c(cc2c1=O)CCCC3	x	x	x	5.4*	x
CCC(Oc1ccccc1)C(=O)Nc1nnc(C(F)(F)F)s1 (stereo not given)	7	-7	-14	10*	9
O=c1n(Cc2ccccc2F)c2ccccc2n1Cc1ccccc1F	-14	-4	31*	-1	14
NNC(=O)c1cccc(COc2ccc3c(c2)CCC3)c1	x	1	x	-1	x
SMILES	VCAM1 TNFa inh	E-sel TNF inh	cytoskel mod	MRP-1 activ	MRP reversal
C=CCc1c(C)nc(-c2ccccc2)nc1N/N=C/c1ccccc1	x	0	x	8.5*	x
O=C(/C=C/c1ccc(F)cc1)NC(=S)Nc1ccccc1C(=O)NC1CCCCC1	-14	54*	x	-3	x
C=CCSc1nc(-c2ccccc2)c(C#N)c(=O)[nH]1	1	5	-13	1	13
Cc1cccc(CS(=O)(=O)c2nnc([C@H](Cc3ccccc3)NC(=O)OC(C)(C)C)o2)c1	58*	12	-2	2	0
Nc1ccc(C(=O)OCC(=O)N2c3ccccc3Sc3ccccc32)cc1[N+](=O)[O-]	x	-10	x	8.7*	x
Cc1ccc(Cl)cc1N1CCN(C(=O)Cc2ccc(-n3c(=O)[nH]c4ccsc4c3=O)cc2)CC1	x	31	x	9.7*	x
COC(=O)c1cc(C(=O)OCC(=O)NCc2ccc3c(c2)OCO3)cc([N+](=O)[O-])c1	x	-10	x	-1	x
Cc1nc(=O)c(-c2ccccc2)c(C)n1-c1ccccc1O	x	-78	x	2	-7
O=[N+]([O-])c1ccc(Oc2cccc(F)c2)c2ccncc12	9	9	11	-5	-24
